Results as given in PubChem BioAssay AID686971 (National Center for Advancing Translational Sciences (NCATS), 2013).
About 7,500 (2.1%) of roughly 360,000 compounds were called active. Roughly 8% stayed inconclusive and do not appear here. What follows is part of a selection rich in actives, with near analogues and random picks from the rest. Values without a mark were called inactive. Calls follow the shape of the dose curve; as a rule, active = well fitted cell-killing curve with a large enough effect; inconclusive = small, poorly fitted or top-dose-only effect, or effect the other way, or another doubt; inactive = no such curve, though single readings can be large or run the other way.

Experiment: qHTS for induction of synthetic lethality in tumor cells producing 2HG: qHTS for the HT-1080-IDH1KD cell line;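 as to activity, negative = toxicity: 0% = DMSO wells and -100% = cell-free medium wells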
Conditions: HT-1080 IDH1 knockdown viability, ATP luminescence, 48 h; series mostly up to 46.1 µM; activity, negative = toxicity: at the top concentration
Method in brief: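 Assay cells: HT-1080 with IDH1 knockdown, 750 per well, RPMI/5% FBS. Exposure: 48 h at 37 °C following 2 h pre-incubation. Read: CellTiter-Glo luminescence; fitted concentration-response, curve class assigned.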
Potency is read from the fitted curve at half-maximal effect.

Row | SMILES | activity, negative = toxicity [%] | Potency
1 | O=C(NC1CCCC1)C1c2ccccc2OCC(=O)N1Cc1ccccc1 (stereo unspecified) | 4.14 | –
2 | COc1ccc(C(=O)NCC2CCCO2)cc1S(=O)(=O)NCc1ccc(Cl)cc1 (stereo unspecified) | -1.21 | –
3 | O=C(CCc1ccc(O)cc1)NN=Cc1cc(Br)ccc1O | – | 16.4 µM (active)
4 | S=C(NCCCc1ccccc1)Nc1ccc(Br)cc1 | – | 16.4 µM (active)
5 | Cn1cc(C(=O)c2ccc(Cl)cc2Cl)cc1C(=O)NN | -23 | –
6 | O=C(C1CCCO1)N1CCN(C(=O)C23CC4CC(CC(C4)C2)C3)CC1 (stereo unspecified) | 14.9 | –
7 | Cc1ccccc1C#CC1=CC(=O)CC(C)(C)C1 | -9.77 | –
8 | CCOC(=O)C(=Cc1ccccc1)C(=O)c1ccccc1 | – | 18.4 µM (active)
9 | CN(C)CCNC(=O)Nc1cccc(Cl)c1Cl | -6.77 | –
10 | COc1ccc(COC[C@H](CC(C)C)N2CCN(C(=O)c3cccc(C(F)(F)F)c3)CCC2=O)cc1 | -17.8 | –
11 | C=CCn1c(Cn2nnc3ccccc32)nnc1SCC(=O)N/N=C/c1cc(Br)cc(OC)c1O | 6.3 | –
12 | Cc1sc2ncnc(SCC(=O)NC3CCS(=O)(=O)C3)c2c1C (stereo unspecified) | -2.68 | –
13 | CS(=O)(=O)Nc1ccc(C2=NN(S(C)(=O)=O)C(c3cccs3)C2)cc1 (stereo unspecified) | 10.5 | –
14 | CC(C)c1ccccc1OCC(O)CN(CC(O)COc1cccc2ccccc12)C(C)C (stereo unspecified) | – | 25.9 µM (active)
15 | CCOc1ccc(NC(=O)CSc2nnc3c(n2)[nH]c2ccc(S(=O)(=O)N4CCOCC4)cc23)cc1 | 23.2 | –
16 | COc1ccc(Br)c(Cn2c(C)c(C(=O)NCc3cccs3)sc2=O)c1 | 0.492 | –
17 | CCc1nc2c(OCCOc3ccccc3)cccn2c1N(C)C(=O)c1cccs1 | 5.52 | –
18 | Cc1nnc(SC(C)C(=O)c2c[nH]c3ccccc23)n1C1CC1 (stereo unspecified) | 8.97 | –
19 | C/C(CC1CC(C)(C)OC1=O)=N/Nc1nc(-c2ccccc2)cs1 (stereo unspecified) | -19.8 | –
20 | CCOC(=O)c1c(C)nc2c(c1C)c(=O)oc1ccccc12 | 13.5 | –
21 | Oc1ccc(N2CCN(C(=S)NCc3ccccc3)CC2)cc1 | – | 16.4 µM (active)
22 | CCc1ccc(CNC(=O)C2CCN(c3nnc(C)c4c(C)n(-c5ccc(C)cc5)nc34)CC2)cc1 | – | 14.6 µM (active)
23 | COCCNC(=O)C1(C)CCCN(Cc2cccc(F)c2)C1 (stereo unspecified) | 9.99 | –
24 | O[C@@H]1C[C@H](c2ccccc2)N(Cc2cccs2)C[C@H]1n1cc(C2CC2)nn1 | 7.32 | –
25 | CC(C)CC1C(=O)N(Cc2cn(CC3CCCCC3)nn2)CCS(=O)(=O)N1Cc1ccc(-c2ccc(Cl)cc2)cc1 (stereo unspecified) | -2.65 | –
26 | CS(=O)(=O)Nc1ccc(C(=O)N2CCCC2)cc1 | 8.84 | –

Row | SMILES | activity, negative = toxicity [%] | Potency
27 | COc1cc(C=NC2CCCCC2)ccc1O | 0.126 | –
28 | O=S(=O)(NCc1cccnc1)c1ccc(Br)s1 | 1.62 | –
29 | Clc1ccccc1Nc1nc(NCc2cccs2)nc2ccsc12 | 1.77 | –
30 | O=C1CCC(C(=O)OCC(=O)Nc2ccc(OC(F)F)cc2)=NN1 | 2.51 | –
31 | CCOC(=O)c1c(C(C#N)C#N)cc(C)nc1C | -2.16 | –
32 | O=C(NCCc1ccccc1)c1cccc(NC(=O)c2ccccc2)c1 | -1.11 | –
33 | N#CCCN(C(=S)Nc1ccc(Cl)c(Cl)c1)C1CCCCC1 | -6.17 | –
34 | COc1ccc(-c2csc(C(O)c3cccc(Cl)c3)n2)cn1 (stereo unspecified) | -28.4 | –
35 | O=C(Nc1ccc(OCCO)cc1)c1csc([C@H]2C[C@H](O)[C@@H](CO)O2)n1 | 10.3 | –
36 | COCOc1cccc(CN2CCC(C)(Oc3ccc(SC)cc3)C2)c1 (stereo unspecified) | -8.36 | –
37 | Cc1ccc([C@H]2N[C@]3(CCCN(CC4CCCCC4)C3=O)[C@H]3C(=O)N(Cc4ccccc4)C(=O)[C@@H]23)cc1 | 4.94 | –
38 | O=C(NCc1ccccc1)C1c2ccccc2OCC(=O)N1CCCN1CCOCC1 (stereo unspecified) | 8.29 | –
39 | CCC(CO)Oc1cc(NCc2ccccc2)c2ncn(C3CCCC3)c2c1 (stereo unspecified) | -20.2 | –
40 | CCOC(=O)C1(C)CCCN(C(=O)c2cccc(Cl)c2)C1 (stereo unspecified) | 4.06 | –
41 | CC1=C(C(=O)N2CCOCC2)CC(CC(=O)NCc2cccs2)C(=O)N1CCCN1CCCC1=O (stereo unspecified) | 14.2 | –
42 | COc1ccc(Nc2cc(C)nc(-n3nc(C)cc3C)n2)cc1 | – | 0.794 µM (active)
43 | CSc1nnc(NC(=O)c2nc(S(=O)(=O)Cc3ccc(C)cc3)ncc2Cl)s1 | – | 6.51 µM (active)
44 | COc1cccc(-n2c(SCC(=O)NC3CCCCC3)nc3n[nH]c(C)c3c2=N)c1 | – | 18.4 µM (active)
45 | COc1ccc(/C=N/NC(=O)c2ccncc2)cc1CN1CCCc2ccccc21 | -7.69 | –
46 | CCCCN(C=O)c1c(CC)nc2c(OCc3ccccc3C(=O)OC)cccn12 | -11.3 | –
47 | FC(F)(F)c1cccc(-c2nc3ccccc3n2C(c2ccccc2)c2nc3ccccc3[nH]2)c1 (stereo unspecified) | -15.5 | –
48 | COc1ccc(OCCC(=O)c2ccc(OC)cc2)cc1 | – | 20.6 µM (active)
49 | Cc1nc2ccccc2nc(C)c1=NOCc1ccc(Cl)cc1Cl | -3.31 | –
50 | COc1cccc(C(=O)Nc2nnc(S(=O)(=O)N3CCCCC3)s2)c1 | -13 | –
51 | CN(c1ccccc1)S(=O)(=O)c1ccc(Cl)c(C(=O)NCCc2c[nH]c3ccccc23)c1 | -8.58 | –
